In the supplement of paper PMC8728848:
Shown is part of a subset that was picked to be rich in the strongest signals.

Legend:
Experiment in all cases: glycan array binding signal (z-score within array); higher = stronger binding
Details in all cases: glycan notation: IUPAC condensed, linker removed
Fuc(a1-2)Gal(b1-3)GalNAc = target: Fuc(a1-2)Gal(b1-3)GalNAc
Summary of the method: (§1)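 Arrays were curated from the Consortium for Functional Glycomics database, 3228 in total, and kept only where the protein sequence was available. Binding is expressed as a within-array Z-score. This score was averaged across arrays of the same protein sequence at different concentrations or buffers and across linkers, and negative values can be read as non-binding.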

[1] = target: Fuc(a1-2)Gal(b1-3)GalNAc(a1-3)[Fuc(a1-2)]Gal(b1-4)GlcNAc
Summary of the method: as §1

Fuc(a1-2)Gal(b1-3)GlcNAc = target: Fuc(a1-2)Gal(b1-3)GlcNAc
Summary of the method: as §1

[2] = target: Fuc(a1-2)Gal(b1-3)GlcNAc(b1-2)Man(a1-3)[Fuc(a1-2)Gal(b1-3)GlcNAc(b1-2)Man(a1-6)]Man(b1-4)GlcNAc(b1-4)GlcNAc
Summary of the method: as §1

[3] = target: Fuc(a1-2)Gal(b1-3)GlcNAc(b1-3)Gal(b1-4)Glc
Summary of the method: as §1

Fuc(a1-2)Gal(b1-4)Glc6S = target: Fuc(a1-2)Gal(b1-4)Glc6S
Summary of the method: as §1

[4] = target: Fuc(a1-2)Gal(b1-4)GlcNAc(b1-3)Gal(b1-4)GlcNAc(b1-2)Man(a1-3)[Fuc(a1-2)Gal(b1-4)GlcNAc(b1-3)Gal(b1-4)GlcNAc(b1-2)Man(a1-6)]Man(b1-4)GlcNAc(b1-4)GlcNAc
Summary of the method: as §1

[5] = target: Fuc(a1-2)[Gal(a1-3)]Gal(b1-3)GlcNAc
Summary of the method: as §1

[6] = target: Fuc(a1-2)[Gal(a1-3)]Gal(b1-3)GlcNAc(b1-2)Man(a1-3)[Fuc(a1-2)[Gal(a1-3)]Gal(b1-3)GlcNAc(b1-2)Man(a1-6)]Man(b1-4)GlcNAc(b1-4)GlcNAc
Summary of the method: as §1

[7] = target: Fuc(a1-2)[Gal(a1-3)]Gal(b1-4)GlcNAc
Summary of the method: as §1

[8] = target: Fuc(a1-2)[Gal(a1-3)]Gal(b1-4)[Fuc(a1-3)]Glc
Summary of the method: as §1

[9] = target: Fuc(a1-2)[GalNAc(a1-3)]Gal
Summary of the method: as §1

[10] = target: Fuc(a1-2)[GalNAc(a1-3)]Gal(b1-3)GalNAc(b1-3)Gal(a1-4)Gal(b1-4)Glc
Summary of the method: as §1

[11] = target: Fuc(a1-2)[GalNAc(a1-3)]Gal(b1-3)GlcNAc(b1-2)Man(a1-3)[Fuc(a1-2)[GalNAc(a1-3)]Gal(b1-3)GlcNAc(b1-2)Man(a1-6)]Man(b1-4)GlcNAc(b1-4)GlcNAc
Summary of the method: as §1

[12] = target: Fuc(a1-2)[GalNAc(a1-3)]Gal(b1-4)Glc
Summary of the method: as §1

[13] = target: Fuc(a1-3)[Gal(b1-4)]GlcNAc(b1-6)[Gal(b1-3)GlcNAc(b1-3)]Gal(b1-4)Glc
Summary of the method: as §1

Fuc(a1-4)GlcNAc = target: Fuc(a1-4)GlcNAc
Summary of the method: as §1

[14] = target: Gal(a1-3)Gal(b1-4)GlcNAc(b1-2)Man(a1-3)[Gal(a1-3)Gal(b1-4)GlcNAc(b1-2)Man(a1-6)]Man(b1-4)GlcNAc(b1-4)GlcNAc
Summary of the method: as §1

[15] = target: Gal(a1-4)Gal(b1-3)GlcNAc(b1-2)Man(a1-3)[Gal(a1-4)Gal(b1-3)GlcNAc(b1-2)Man(a1-6)]Man(b1-4)GlcNAc(b1-4)GlcNAc
Summary of the method: as §1

[16] = target: Gal(a1-4)Gal(b1-4)GlcNAc(b1-3)Gal(b1-4)Glc
Summary of the method: as §1

Gal(a1-4)GlcNAc = target: Gal(a1-4)GlcNAc
Summary of the method: as §1

Gal(b1-3)GlcNAc(b1-2)Man = target: Gal(b1-3)GlcNAc(b1-2)Man
Summary of the method: as §1

[17] = target: Gal(b1-3)GlcNAc(b1-2)[Gal(b1-3)GlcNAc(b1-6)]Man(a1-6)[Gal(b1-3)GlcNAc(b1-2)Man(a1-3)]Man(b1-4)GlcNAc(b1-4)GlcNAc
Summary of the method: as §1

[18] = target: Gal(b1-3)GlcNAc(b1-3)Gal(b1-3)GlcNAc
Summary of the method: as §1

[19] = target: Gal(b1-3)GlcNAc(b1-3)Gal(b1-4)[Fuc(a1-3)]GlcNAc
Summary of the method: as §1

[20] = target: Gal(b1-3)GlcNAc(b1-6)Gal(b1-4)GlcNAc
Summary of the method: as §1

[21] = target: Gal(b1-3)GlcNAc(b1-6)GalNAc
Summary of the method: as §1

Gal(b1-4)GlcNAc = target: Gal(b1-4)GlcNAc
Summary of the method: as §1

[22] = target: Gal(b1-4)GlcNAc(a1-6)Gal(b1-4)GlcNAc
Summary of the method: as §1

Gal(b1-4)GlcNAc(b1-2)Man = target: Gal(b1-4)GlcNAc(b1-2)Man
Summary of the method: as §1

[23] = target: Gal(b1-4)GlcNAc(b1-2)Man(a1-3)Man(b1-4)GlcNAc(b1-4)GlcNAc
Summary of the method: as §1

[24] = target: Gal(b1-4)GlcNAc(b1-2)Man(a1-3)[GlcNAc(b1-2)Man(a1-6)]Man(b1-4)GlcNAc(b1-4)GlcNAc
Summary of the method: as §1

[25] = target: Gal(b1-4)GlcNAc(b1-3)Gal(b1-4)Glc
Summary of the method: as §1

B1: PX14379A-bvu-539-28-539 (Bacteroides vulgatus) (protein)
chain: EPYSEIIEEDYVPTEADEIALLATTYSQLRFVMDWYGLFDLQEESGDVIVTPTRPNGWDDGGTYKQMHKHTWDNQQGQPQSIWDYCYKGIANANKILKRADEGFFTEESKPKVVAEVKGVRALWYSILCDTHGNIPIQTSFSEEVPVQSTRKQVFDFIINELKEVMPNLPTEVNKSTYGRLTQWGAKCLMARMYLNAGVYTGTPMWNECLEQCNDIINSGLFSLETNYTDIFKTENSGCVETIFAIPYDEVYNEGDNNGPVFGAHMKFLSSNSRKVFNMQTTPWGGSAANPQFINSYDPDDMRLKYTWLQGDQYSPDGVLITTFPNKLPSIYKTDTDDGYRVGKYEIKVGAKSLLSNDFPYFRYTEVLLMKAECLLRLGQNETEAAHIVSQIRERAFRESAHPEKATVDAAWLKGDTHINYGTLDEKGQIDDAGNTEVVELGGLYDEWGWEFAAEARRRTDMIRFGTYQKKSWFNHTPTANDLNGNSILFPIHLDHLNTNPNLQQNPGYAGK
Fuc(a1-2)Gal(b1-3)GalNAc
  glycan array binding signal (z-score): -0.448
[1]
  glycan array binding signal (z-score): -0.426
Fuc(a1-2)Gal(b1-3)GlcNAc
  glycan array binding signal (z-score): -0.263
[2]
  glycan array binding signal (z-score): 8.31
[3]
  glycan array binding signal (z-score): -0.301
Fuc(a1-2)Gal(b1-4)Glc6S
  glycan array binding signal (z-score): -0.232
[4]
  glycan array binding signal (z-score): 2.29
[5]
  glycan array binding signal (z-score): -0.419
[6]
  glycan array binding signal (z-score): 9.25
[7]
  glycan array binding signal (z-score): -0.199
[8]
  glycan array binding signal (z-score): -0.231
[9]
  glycan array binding signal (z-score): -0.215
[10]
  glycan array binding signal (z-score): -0.369
[11]
  glycan array binding signal (z-score): 1.23
[12]
  glycan array binding signal (z-score): -0.321
[13]
  glycan array binding signal (z-score): -0.44
Fuc(a1-4)GlcNAc
  glycan array binding signal (z-score): -0.18
[14]
  glycan array binding signal (z-score): 3
[15]
  glycan array binding signal (z-score): 0.016
[16]
  glycan array binding signal (z-score): -0.391
Gal(a1-4)GlcNAc
  glycan array binding signal (z-score): -0.226
Gal(b1-3)GlcNAc(b1-2)Man
  glycan array binding signal (z-score): 0.056
[17]
  glycan array binding signal (z-score): 5.87
[18]
  glycan array binding signal (z-score): 0.03
[19]
  glycan array binding signal (z-score): -0.515
[20]
  glycan array binding signal (z-score): -0.27
[21]
  glycan array binding signal (z-score): -0.344
Gal(b1-4)GlcNAc
  glycan array binding signal (z-score): -0.29
[22]
  glycan array binding signal (z-score): -0.203
Gal(b1-4)GlcNAc(b1-2)Man
  glycan array binding signal (z-score): -0.28
[23]
  glycan array binding signal (z-score): 0.346
[24]
  glycan array binding signal (z-score): 3.64
[25]
  glycan array binding signal (z-score): -0.017
